# Data taken from PubChem BioAssay (EPA / NIEHS).
# Results filed as inconclusive are left out. Activity calls are given as the source filed them. The calls were made as follows: active = hit-call score of the fitted dose curve at least 0.9, where 1 is the maximum; inconclusive = response in the unintended direction; inactive = score below 0.9.
# Read-out: Glyceraldehyde-3-phosphate dehydrogenase (Homo sapiens) (UniProt P04406)
# Assay: CLD_GAPDH_24hr: CellzDirect (CLD) Gene Expression Assay for Baseline Control (Glyceraldehyde 3-phosphate dehydrogenase) at 24 hours (AID 2283692)
# Method: CLD_24hr is a cell-based, multiplexed-readout assay that uses hepatocyte, a human liver primary cell, with measurements taken at 24 hours after chemical dosing in a 96-well plate.CLD_GAPDH_24hr is one of 16 assay component(s) measured or calculated from the CLD_24hr assay. It is designed to make measurements of mRNA induction, a form of inducible reporter, as detected with chemiluminescence signals by Quantitative Nuclease Protection Assay (qNPA) technology.Data from the assay component CLD_GAPDH_24hr was analyzed at the endpoint, CLD_GAPDH_24hr, in the positive analysis fitting direction relative to DMSO as the negative control and baseline of activity. Using a type of inducible reporter, gain-of-signal activity can be used to understand changes in the reporter gene as they relate to the gene GAPDH. Furthermore, this assay endpoint can be referred to as a secondary readout, because this assay has produced multiple assay endpoints where this one serves a background control function. To generalize the intended target to other relatable targets, this assay endpoint is annotated to the background measurement intended target family, where subfamily is baseline control.
# Human hepatocyte cultures were treated daily for two consecutive days with fresh dosing solutions containing appropriate concentrations of the 320 ToxCast chemicals (chemical identities were blinded to CellzDirect and other ToxCast collaborators), vehicle control (0.2% DMSO), and positive control inducers as summarized in Table 1. Due to the large number of treatment groups and chemicals examined, the ToxCast chemicals were divided into two groups (spanning two independent cultures of hepatocytes from separate donor preparations (Hu778: ToxCast plates 1 and 2; Hu776: ToxCast plates 3 and 4). Each preparation of human hepatocyte cultures was treated with respective vehicle control, medium only control, set of six positive controls/reference chemicals for the five hepatic receptor pathways, and a subset of eight of the ToxCast chemicals (indoxacarb, pyrithiobac-sodium, norflurazon, cyhalofop-butyl, methomyl, thiram, acetochlor, and propiconazole). These replicate data, coupled with internal replicates designed within the blinded ToxCast chemical library, provided additional data to evaluate interindividual differences between hepatocyte preparations and their potential impact on chemical profiles.Cell morphology and integrity were evaluated using phase-contrast microscopy as an indicator of hepatocyte cell health (Tyson & Green, 1987). Cultures for each treatment group (i.e., media, vehicle [0.2% DMSO], positive control inducers [multiple concentrations], and the ToxCast chemicals [multiple concentrations]) were observed and cell morphology was assessed relative to vehicle control cultures at each harvest time point (0, 6, 24, or 48 h). […] Images were evaluated at the conclusion of the study to assess changes in cell integrity and account for the effects of chemical exposure on uncharacteristic changes in concentration-dependent gene expression profiles. The results from these determinations of apparent cytotoxicity were annotated (yes/no) alongside the corresponding qNPA data for reference.At the conclusion of each treatment period, hepatocyte cultures (96-well) were washed with 1 volume of HBSS, lysed by addition of 25 ul ArrayPlate lysis buffer (HTG, Tucson, AZ), and 70 ul/well of Denaturation Oil, denatured by incubation at 95C for 10 min, and frozen at approximately -70C until analysis by nuclease protection assay (qNPA) (Roberts et al., 2007). For qNPA analysis, cell lysates were thawed at 50C for approximately 30 min, qNPA probes were added, and samples were incubated at 95C for 10 min to begin the detection process by denaturing the target RNA, dissociating the duplexes and secondary structure hybridization. At the conclusion of the hybridization period, S1 nuclease reagent was added to each sample to digest all nonprotected nucleotides at 50C for 60-90 min. […]
# Chain of Glyceraldehyde-3-phosphate dehydrogenase (Homo sapiens) (P04406 whole entry, looked up): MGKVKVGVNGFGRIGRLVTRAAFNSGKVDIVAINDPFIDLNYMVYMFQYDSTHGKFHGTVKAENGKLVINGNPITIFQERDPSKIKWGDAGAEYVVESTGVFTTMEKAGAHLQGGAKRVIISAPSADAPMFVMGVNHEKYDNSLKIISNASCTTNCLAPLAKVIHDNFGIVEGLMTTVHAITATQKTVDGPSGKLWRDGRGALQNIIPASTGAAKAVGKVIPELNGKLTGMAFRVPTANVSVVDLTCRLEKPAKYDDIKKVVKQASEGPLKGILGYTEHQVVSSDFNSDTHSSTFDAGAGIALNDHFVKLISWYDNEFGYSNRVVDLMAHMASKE
row,Compound,outcome
1,OB(O)O,inactive
2,CCOC(=O)[C@H](C)Oc1ccc(Oc2nc3ccc(Cl)cc3o2)cc1,inactive
3,C#CCOC(=O)[C@@H](C)Oc1ccc(Oc2ncc(Cl)cc2F)cc1,inactive
4,COC(=O)c1ccccc1C(=O)O,inactive
5,COC(=O)c1ccccc1S(=O)(=O)NC(=O)Nc1nc(OC(F)F)cc(OC(F)F)n1,inactive
6,CCCOC(=O)NCCCN(C)C,inactive
7,CCSC(=O)N(CC(C)C)CC(C)C,inactive
8,CCC(O)=C1C(=O)CC(C(=O)O)CC1=O (configuration not stated),inactive
9,COC(=O)c1cccc(C)c1S(=O)(=O)NC(=O)Nc1nc(OCC(F)(F)F)nc(N(C)C)n1,inactive
10,CCOC(=O)COc1cc(-n2ncc(C(F)(F)F)c(C)c2=O)c(F)cc1Cl,inactive
11,CC(C)(C)[C@@H](O)[C@@H](Cc1ccc(Cl)cc1)n1cncn1,inactive
12,CSC(=O)c1cccc2nnsc12,inactive
13,CCCCC(CC)COC(=O)c1ccccc1C(=O)O (configuration not stated),inactive
14,COC(=O)c1c(Cl)nn(C)c1S(=O)(=O)NC(=O)Nc1nc(OC)cc(OC)n1,inactive
15,CCC(C)OC(=O)N1CCCCC1CCO (configuration not stated),inactive
16,S=C([S-])NCCNC(=S)[S-].[Mn+2],inactive
17,S=C(S)NCCNC(=S)S.[Mn+2].[S-]C([S-])=NCCN=C([S-])[S-].[Zn+2],inactive
18,CCNc1nc(N)nc(Cl)n1,inactive
19,COCCO,inactive
20,CCCCCOC(=O)COc1cc(N2C(=O)C3=C(CCCC3)C2=O)c(F)cc1Cl,inactive
21,CCCN(CCC)C(=O)SCC,inactive
22,Oc1ccc(C(c2ccc(O)cc2)C(Cl)(Cl)Cl)cc1,inactive
23,CCCCCCC(C)OC(=O)COc1nc(F)c(Cl)c(N)c1Cl (configuration not stated),inactive
24,N#CSCSc1nc2ccccc2s1,inactive
25,CCCCOC(=O)[C@@H](C)Oc1ccc(Oc2ccc(C(F)(F)F)cn2)cc1,inactive
26,CCCOC(=O)c1ccc(C(=O)OCCC)nc1,inactive
27,CC1(C)C(C=C(Cl)Cl)C1C(=O)OCc1cccc(Oc2ccccc2)c1 (configuration not stated),inactive
